MRP1 act = activates MRP-1. H69AR cells + doxorubicin, viability rescue, CellTiter-Glo. viability increase, % at 10 µM. hit rate 0.61% among 140,000. AID 799;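 active means viability gain under doxorubicin at or above a set limit, the compound median plus 3 SD, cut at about 4.7% in these data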;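 further: MRP-1 overexpressing cells given doxorubicin 25 µM after compound pretreatment; 18-22 h compound pretreatment then 72 h with doxorubicin before readout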
GALR2 ag = GALR2 (human) receptor agonism | GALR2-expressing cells, agonist activation read-out | activation, % (no concentration beside the values) | hit rate 0.48% among 140,000 | AID 803; in the data active means activation above about 5%, passing the limit was not always enough
Target sequence (O43603 whole entry, looked up): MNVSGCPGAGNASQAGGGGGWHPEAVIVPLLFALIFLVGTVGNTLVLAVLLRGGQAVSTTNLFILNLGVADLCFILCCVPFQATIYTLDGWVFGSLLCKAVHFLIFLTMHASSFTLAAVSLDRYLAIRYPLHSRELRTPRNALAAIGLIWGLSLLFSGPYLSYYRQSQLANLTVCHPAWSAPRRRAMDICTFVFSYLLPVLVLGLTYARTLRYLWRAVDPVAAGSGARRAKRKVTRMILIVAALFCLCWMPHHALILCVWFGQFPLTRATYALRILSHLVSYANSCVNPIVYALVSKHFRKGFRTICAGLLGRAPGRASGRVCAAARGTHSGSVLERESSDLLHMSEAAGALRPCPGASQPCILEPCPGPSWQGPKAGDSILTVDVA
S1P2 agonist = activates the human S1P2 receptor. O95136. S1P2-expressing cell line, agonist reporter read-out. activation, % at 4.5 µM. hit rate 0.46% among 97,000. AID 729; in the data active means activation above about 16%
MRP resist rev = compounds reversing MRP-mediated drug resistance | differential viability (reversal), % at 10 µM | H69AR cells + 2 uM doxorubicin, CellTiter-Glo, 72 h | hit rate 0.04% among 85,000;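 active means viability drop by adding the cancer drug above about 55%, with treated viability meeting a 40% cutoff, limit read from the data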;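 further: larger differential means the compound sensitizes cells more to doxorubicin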
GALR2 antag = antagonists of human galanin receptor 2 (GALR2); O43603; GALR2-expressing cells, antagonist mode; inhibition, % at 4 µM; hit rate 0.39% among 140,000; in the data active means inhibition above about 27%;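 further: cells stimulated with galanin 1-16 at roughly its EC80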
S1P2 antag = antagonists of human S1P2 receptor | hit rate 0.21% among 97,000 | AID 736 | O95136 | inhibition, % at 5 µM | cell-based S1P2 antagonist assay, inhibition at 5 uM; in the data active means inhibition above about 45%;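 further: CRE beta-lactamase reporter cells expressing human S1P2 stimulated with S1P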
GALR2 agon conf = confirmation of human galanin receptor 2 (GALR2) agonists | shares compounds with GALR2 ag | GALR2-expressing cells, agonist activation | activation, % at 5.6 µM | hit rate 10% among 460 | AID 864; in the data active means activation above about 8.4%
BLA act counter = activates beta-lactamase reporter in GALR2 agonist counterscreen | shares compounds with GALR2 ag | CHO NFAT-bla reporter, beta-lactamase FRET activation | activation, % at 5.6 µM | hit rate 10% among 460 | AID 865;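 active means activation above the screen-wide mean activation plus 3 SD, cut at about 8% in these data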
A number is an active result; 0 = inactive; - = no result shown. This is a sample that favours compounds with a hit; in the whole collection about 1.8% have one here.

SMILES	MRP1 act	GALR2 ag	S1P2 agonist	MRP resist rev	GALR2 antag	S1P2 antag	GALR2 agon conf	BLA act counter
Cc1ccc(NC(=O)C2C3CC4OC(=O)C2C4C3)cc1Cl (stereo not drawn)	0	38	0	0	0	0	0	0
O=C(Cc1n[nH]c(=O)[nH]c1=O)N/N=C/c1cccc(O)c1	0	15	0	0	0	0	0	0
Cc1cccc(OCCSCc2nc3ccccc3[nH]2)c1	0	0	0	-	0	0	-	-
CCc1ccc(-c2cc(C(F)(F)F)n3nc(C(=O)Nc4c(C)nn(Cc5ccc(F)cc5)c4C)cc3n2)s1	0	13	0	-	0	0	0	0
CC(=O)Nc1nonc1NC(C)=O	0	0	0	0	0	0	-	-
CC(=O)NC1C(=O)N(CCc2ccccc2)c2ccccc21 (stereo not drawn)	0	0	0	0	0	0	-	-
O=C(Nc1nc(-c2ccccc2)cs1)c1cccs1	0	0	0	0	0	0	-	-
CCN(CC)c1ccc(/C=C/c2nc3ccccc3s2)cc1	0	17	0	-	0	66	0	0
Cc1ccccc1NC(=O)CSC(N)=O	0	0	0	0	0	0	-	-
Cc1cccc(NC(=O)/C(C#N)=C/c2cn(CC(=O)NCc3ccco3)c3ccccc23)c1	0	31	-	-	0	-	14	13
COc1ccccc1N1CC(C(=O)OCC(=O)c2ccc(F)cc2)CC1=O (stereo not drawn)	0	0	0	0	0	0	-	-
Cc1cc(=O)[nH]c(-n2nc(C)c(Oc3ccccc3O)c2C)n1	0	32	0	0	0	0	27	60
O=C(Nc1ccc(Br)cc1)c1ccc(N2C(=O)C3CC=C(Cl)CC3C2=O)cc1 (stereo not drawn)	0	12	0	0	0	0	0	0
N=c1c(S(=O)(=O)c2ccccc2)cc2c(=O)n3ccccc3nc2n1CC1CCCO1 (stereo not drawn)	0	0	0	0	0	0	0	0
COc1ccc(N=C2S/C(=C\c3cc(C)n(C)c3C)C(=O)N2C)cc1	0	0	0	-	0	0	-	-
CCOC(=O)/C(=N/Nc1ccccc1)c1csc(Nc2ccccc2)n1	0	56	0	0	0	0	0	0
CC(C)N1C(=O)/C(=C\c2nc3ccccc3c(=O)n2-c2ccccc2)c2ccccc21	0	41	-	-	0	-	0	0
CCOC(=O)C(NC(=O)c1ccccc1)=C(C)C	0	0	0	0	0	0	0	0
c1ccc(-c2nc3c4ccccc4nc(N4CCN(c5ccccn5)CC4)n3n2)cc1	-	-	-	0	-	-	-	-
COC(=O)Cc1c(C)c2cc(Cl)c(OC(=O)c3ccco3)cc2oc1=O	0	13	0	0	0	0	0	0
Cc1ccc(OCc2nc(-c3ccccn3)n[nH]2)cc1	0	73	0	0	0	0	0	0
CCOC(=O)c1[nH]c2ccc(Cl)cc2c1NC(=O)/C=C/c1ccc2c(c1)OCO2	0	14	-	-	0	-	8.5	0
Cc1occc1-c1nnc(SCC(=O)Nc2nc(-c3ccccc3)cs2)o1	0	19	0	0	0	0	0	0
CCOC(=O)c1cc(C(=O)OCC)c2ccccn2c1=O	0	15	0	-	0	0	0	0
CCCC1=Nc2cc(C(=O)NCCCOCC)ccc2Sc2ccccc21	0	0	0	0	0	0	-	-
SMILES	MRP1 act	GALR2 ag	S1P2 agonist	MRP resist rev	GALR2 antag	S1P2 antag	GALR2 agon conf	BLA act counter
Cc1[nH]n(-c2nc(-c3cccc([N+](=O)[O-])c3)cs2)c(=O)c1C	0	0	-	-	0	-	-	-
COc1ccc(OCCn2cc(/C=C(\C#N)C(=O)NCc3ccco3)c3ccccc32)cc1	0	13	-	-	0	-	0	0
Cc1nnc2n(Cc3ccccc3)c(=O)c3c4c(sc3n12)CN(Cc1ccccc1)CC4	-	-	-	0	-	-	-	-
O=C(O)CC1(c2ccccc2)C(=O)c2ccccc2C1=O	0	10	-	0	0	-	0	0
CCOC(=O)c1[nH]c(C)c(C(=O)Nc2ccc(C)c(F)c2)c1C	0	44	-	0	0	-	0	0
CCOC(=O)CN(C(=O)CSc1nnc(CNc2ccc(F)cc2)n1C)c1ccccc1	0	0	0	0	0	0	-	-
CC(=O)Nc1nnc(Cc2ccccc2)s1	0	0	0	0	0	0	-	-
COc1cc(OC)cc(C(=O)OCC(=O)Nc2ccc(N3CCCCC3)cc2)c1	0	0	0	0	0	0	-	-
COc1ccc(OC)c(CN2CCCC(C(=O)N3CCCCC3)C2)c1 (stereo not drawn)	0	72	0	0	0	0	0	0
Cc1ccc(-n2nc(C)c3c2OC(N)=C(C#N)C3c2ccoc2)cc1 (stereo not drawn)	0	0	0	0	0	0	-	-
CN1C(=O)SC(Nc2ccc(F)cc2)C1=O (stereo not drawn)	0	0	0	0	0	0	-	-
Cc1cccc(CC(Cc2nc3ccccc3[nH]2)c2nc3ccccc3[nH]2)c1 (stereo not drawn)	0	0	0	-	0	0	15	29
CCOC(=O)C1CCCN(C/C(O)=C(\C#N)c2nc(-c3ccc(Cl)cc3)cs2)C1 (stereo not drawn)	0	0	0	0	0	0	-	-
COc1ccc(Cl)cc1NC(=O)CSc1nnc(Cc2cccn2C)n1-c1ccc(F)cc1	0	0	-	0	0	-	-	-
CCOC(=O)/C(=N\Nc1ccc(Cl)cc1)c1csc(Nc2ccccc2)n1	0	0	0	-	0	0	-	-
COc1ccc(C(=O)CSc2nnc(C3CC3)n2N)cc1	0	21	0	0	0	0	0	0
Cc1cc(C(=O)CN2C(=O)c3cccc(N)c3C2=O)c(C)n1Cc1cccs1	0	0	0	-	0	0	0	0
Cc1ccc(Nc2nc(-c3c(C)nc4ncccn34)cs2)cc1	0	0	0	-	0	0	-	-
COC(=O)Cc1c(C)c2ccc(OC(=O)c3ccco3)cc2oc1=O	0	0	0	0	0	0	-	-
Cn1nc(C(F)(F)F)c2cc(NC(=O)OCc3ccc(F)cc3)sc21	0	0	0	0	0	0	-	-
COc1ccc(C2CC3(CC(C)(C)NC(SC)=N3)Oc3cc(O)cc(C)c32)cc1 (stereo not drawn)	0	19	-	-	0	-	25	84
O=C(C1=NN(c2ccccc2)C2C(=O)N(c3ccccc3)C(=O)C12)c1ccccc1 (stereo not drawn)	0	0	-	-	0	-	-	-
CSc1nnc2c3cc(C)ccc3n(Cc3ccccc3)c2n1	0	10	-	0	0	-	0	0
CN(C)S(=O)(=O)c1cccc(NC(=O)COC(=O)CCSc2ccc(Cl)cc2)c1	0	0	-	-	0	-	-	-
O=S(=O)(Nc1cc2nc3ccccc3nc2n1Cc1ccccc1)c1ccc(Cl)cc1	0	14	-	-	0	-	0	0
Cc1ccc(S(=O)(=O)c2cc3c(=O)n4cc(C)ccc4nc3n(CC3CCCO3)c2=N)cc1 (stereo not drawn)	-	-	-	0	-	-	-	-
CC(NC(=O)c1nn(C)c(=O)c2ccccc12)c1ccccc1 (stereo not drawn)	0	0	0	0	0	0	-	-
CCOC(=O)C(=CNc1cccc(N)n1)C(=O)OCC	0	0	0	-	0	0	-	-
CCN(CC(=O)Nc1c(C(=O)OC)[nH]c2ccc(Cl)cc12)c1ccc2c(c1)OCO2	0	0	0	0	0	0	-	-

Compound activity (PubChem)
